Experimental data: the supplement of paper PMC6135742
Where a name gives a salt, the structure may show the parent alone. Whole data set: some 2,600 compounds, median “MBP+ mature oligodendrocyte number relative to DMSO vehicle control” near -0.34, cut for the highest 2% near 13. The full list was thinned out, with the highest values kept by preference.

Each compound was assayed on jimpy (Plp1 jimpy) mouse iPSC-derived oligodendrocyte progenitor cells (assay: MBP+ mature oligodendrocyte number relative to DMSO vehicle control (SDs above negative control mean); higher = more surviving jimpy oligodendrocytes (rescue)). Settings: 10 µM; 3 days.
Method: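 Primary phenotypic screen of >3,000 bioactive compounds (Selleck L1700 and Sigma LO1280 libraries) at a single dose of 10 µM. Compounds were added to jimpy (Plp1 mutant) mouse iPSC-derived OPCs at the start of thyroid hormone-induced oligodendrocyte differentiation, one well per compound in 384-well plates. After 3 days cells were stained for MBP, Sox10 and DAPI and imaged with an Operetta system. MBP+ oligodendrocyte number and total cell number were expressed as the number of SDs above the mean of the DMSO negative control on the same plate (n=16 control wells per plate). Hits were defined as >=4 SD for oligodendrocytes and >=2 SD for total cells.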

Going from `OC1CCCCC1N1CCC(c2ccccc2)CC1` (racemic) [(±)-Vesamicol hydrochloride] to `CC(C)Oc1cccnc1N(C)C1CCN(Cc2ccccc2)CC1`, the “MBP+ mature oligodendrocyte number” value rises from 15.7 to 19.1.

Going from `Cc1ccc2c(c1)C1(CCN(CCc3nc(-c4ccccc4)oc3C)CC1)OC(=O)N2` to `CN1CC[C@]2(CCN3CCc4c(oc5ccccc45)[C@@H]3C2)N(C)C1=O`, the “MBP+ mature oligodendrocyte number” value rises from -2.6 to 1.72.

Going from `C[N+]1(C)[C@@H]2CC(OC(=O)[C@H](CO)c3ccccc3)C[C@H]1[C@@H]1O[C@@H]12` (single isomer, unassigned; (-)) [(-)-Scopolamine methyl nitrate] to `CCCC[N+]1(C)[C@@H]2C[C@@H](OC(=O)[C@H](CO)c3ccccc3)C[C@H]1[C@@H]1O[C@@H]12` (single isomer, unassigned; (-)) [(-)-Scopolamine,n-Butyl-, bromide], the “MBP+ mature oligodendrocyte number” value falls from 0.539 to -0.925.

Going from `N[C@]1(C(=O)O)CC[C@H](C(=O)O)C1` (racemic) [trans-(±)-ACPD] to `CC(=O)OCC1=C(C(=O)[O-])N2C(=O)[C@@H](NC(=O)CCC[C@@H](N)C(=O)[O-])[C@H]2SC1.[Zn+2]` [Cephalosporin C zinc salt], the “MBP+ mature oligodendrocyte number” value falls from 0.981 to -0.943.

Going from `CN1CC[C@@]2(C)c3cc(O)ccc3N(C)C12` (single isomer, unassigned; (-)) [(-)-Eseroline fumarate] to `COc1ccc2c(c1OC)C(=O)OC2C1c2cc3c(cc2CCN1C)OCO3` (single isomer, unassigned; (+)) [(+)-Hydrastine], the “MBP+ mature oligodendrocyte number” value rises from -1.28 to 1.13.

First: NC(=O)c1ccc(OCC(O)CN2CC=C(c3ccc(F)cc3)CC2)cc1 (stereo not given)
Second: COc1ccc2[nH]c3c(c2c1)CCNC3 [6-Methoxy-1,2,3,4-tetrahydro-9H-pyrido[3,4b] indole]
The “MBP+ mature oligodendrocyte number” value of the first is higher: 13.9 for the first, -0.315 for the second.

Compared with `CCS(=O)(=O)Nc1cccc(C(=C2CCCCC2)c2cnc[nH]2)c1`, `CC(N)Cc1cccc(C(F)(F)F)c1` (single isomer, unassigned; (+)) [(+)-Norfenfluramine hydrochloride] is lower in “MBP+ mature oligodendrocyte number” value: 2.51 for the first, 0.753 for the second.

`CO[C@H]1CC[C@@H](O[C@H]2C[C@H]([C@]3(C)CC[C@]4(C[C@H](O)[C@@H](C)[C@@H]([C@@H](C)/C=C(\C)C(=O)[C@H](C)C[C@H](C)C(=O)O)O4)O3)O[C@]3(O[C@@H]([C@H]4O[C@@](O)(CO)[C@H](C)C[C@@H]4C)C[C@@H]3C)[C@@H]2C)O[C@@H]1C` [Nanchangmycin] was tested, and the “MBP+ mature oligodendrocyte number” value was < -6.7.
